# Test results reported in PubChem BioAssay AID596 (National Center for Advancing Translational Sciences (NCATS), 2007).
# The whole screen tested about 71,000 compounds, of which about 1,400 (2%) were called active. Where a call stands in place of a potency, no number is given. Roughly 3% stayed inconclusive and do not appear here. The sample as a whole holds a higher share of actives than the screen did. A number with no mark means an inactive call. Calls follow the shape of the dose curve; as a rule, active = well fitted curve in the direction sought with a large enough effect; inconclusive = small, poorly fitted or top-dose-only effect; inactive = no such curve, though single readings can be large or run the other way. Non-standard residues stand in square brackets, D forms with d. Residues, ends and D or L forms follow the SMILES beside them. ξ: configuration not given here. ξV = CC(C)C(N)C(=O)O
# Target: Microtubule-associated protein tau (Homo sapiens) (UniProt P10636)
# Assay: qHTS Assay for Tau Filament Binding;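 also: actives lower thioflavin S fluorescence by blocking filaments or displacing dye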
# Settings: recombinant tau filaments, thioflavin S fluorescence, 15 h, filaments grown with octadecylsulfate alongside compound; series mostly up to 57.1 µM
# Summary of the method: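 His-tagged recombinant human tau (exons 2, 3, 10; 1 uM final) fibrillized with 30 uM sodium octadecylsulfate, 15 h at 37 C, in pH 7.4 HEPES buffer with 10 uM thioflavine S and 5 mM DTT. Reduced ThS fluorescence (450/510 nm) marks activity.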
# Potency is read from the fitted curve at half-maximal effect.
# Microtubule-associated protein tau (Homo sapiens), sequence (P10636 whole entry, looked up): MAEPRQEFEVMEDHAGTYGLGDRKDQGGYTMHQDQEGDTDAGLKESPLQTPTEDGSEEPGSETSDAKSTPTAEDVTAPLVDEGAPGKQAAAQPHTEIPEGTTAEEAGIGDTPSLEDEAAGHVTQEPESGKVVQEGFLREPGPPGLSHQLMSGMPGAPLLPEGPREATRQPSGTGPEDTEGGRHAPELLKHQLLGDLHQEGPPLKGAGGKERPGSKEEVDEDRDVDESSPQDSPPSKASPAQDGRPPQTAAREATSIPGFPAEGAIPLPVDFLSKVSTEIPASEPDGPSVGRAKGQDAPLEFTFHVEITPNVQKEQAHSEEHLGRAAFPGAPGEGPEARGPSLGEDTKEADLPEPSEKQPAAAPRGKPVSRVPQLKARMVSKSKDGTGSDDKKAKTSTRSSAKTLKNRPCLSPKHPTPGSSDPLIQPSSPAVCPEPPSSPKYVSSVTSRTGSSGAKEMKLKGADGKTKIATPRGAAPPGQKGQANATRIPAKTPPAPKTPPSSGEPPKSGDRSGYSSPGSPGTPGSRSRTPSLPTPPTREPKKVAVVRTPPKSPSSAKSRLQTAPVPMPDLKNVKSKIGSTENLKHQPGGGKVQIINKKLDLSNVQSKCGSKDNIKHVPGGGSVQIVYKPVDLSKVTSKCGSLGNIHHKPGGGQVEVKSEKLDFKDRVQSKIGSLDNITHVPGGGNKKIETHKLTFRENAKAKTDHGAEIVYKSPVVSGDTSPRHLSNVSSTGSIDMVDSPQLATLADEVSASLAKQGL
Structure (SMILES),Potency,"activity change, negative = inhibition"
CCCC(Cl)CCCC(Cl)CCC(Cl)CCC(Cl)CCC(Cl)CCCC(Cl)CCC (centres undefined),inactive,
CC(C)(C)[Si](OCC[C@@H]1C[C@@]1(C)[C@@H](NP(=O)(c1ccccc1)c1ccccc1)c1ccccc1)(c1ccccc1)c1ccccc1,inactive,
O=C(c1csnn1)N1CCC2(CC1)CN(c1ncccn1)C2,inactive,
COc1ccc(N=Cc2c(O)[nH]c3ccccc23)cc1OC,12.6 µM (active),
CCCCC(CC)CN (centres undefined),inactive,
O=C(NCCN1CCOCC1)[C@H](Cc1ccccc1)N1C(=O)c2ccccc2C1=O,inactive,
COc1cccc(Cn2c(=O)cnc3cncnc32)c1,inactive,
CC(=O)Nc1cccc(Oc2cc(C#N)c(C#N)cc2N2CCOCC2)c1,inactive,
CC1(CCC(=O)OC2CCCCC2)OCCO1,,-1.1% [at 11.4 µM]
CC(=O)c1cccc(S(=O)(=O)N2CCC(n3nnc4cc(F)ccc43)CC2)c1,inactive,
COC(=O)[C@@]1(Cc2ccc(OC)cc2)[C@H]2c3cc(C(=O)N4CCCC4)n(Cc4ccc(C(F)(F)F)nc4)c3C[C@H]2CN1C(=O)c1ccccc1,inactive,
Cc1cccc(Br)c1,inactive,
CCCCNC(=O)c1ccccc1NC(=O)c1ccccc1N(C)S(C)(=O)=O,inactive,
CN1CCN(c2ncc3nc(-c4ccc(Cl)cc4)c(=O)n(-c4ccccc4)c3n2)CC1,inactive,
CC1CC(c2ccccc2)n2nc(NC(=O)c3cccs3)nc2N1 (centres undefined),inactive,
COc1ccc(N)c(OC)c1,inactive,
Cc1cc(C(=O)O)ccc1[N+](=O)[O-],inactive,
CCc1ccc2oc(-c3ccc(N)cc3)nc2c1,25.1 µM (active),
Cc1ccc(-n2c(N)c(C(=O)N3CCOCC3)sc2=S)c(C)c1,inactive,
N#Cc1nc(N)nc(N(c2ccccc2)c2ccccc2)n1,7.94 µM (active),

Structure (SMILES),Potency,"activity change, negative = inhibition"
Cc1c(C(=O)OCC(=O)N(CCC#N)c2ccccc2)oc2c1ccc1ccccc12,inactive,
c1ccc2c(Nc3ccncc3)nc(-c3ccoc3)nc2c1,7.94 µM (active),
C#CCCCCCCCCCCCCCCCC(=O)O,31.6 µM (active),
C/C(CC(O)(/C=N/O)c1ccccc1)=N\O (centres undefined),inactive,
CC(=O)NC(C(=O)NCC(N)=O)C(C)C (centres undefined) (Ac-[ξV]-Gly-NH2),inactive,
COc1cccc(Nc2ncc3ncc(=O)n(C4CC4)c3n2)c1,12.6 µM (active),
CCNc1ncc2ncc(=O)n(Cc3cccc(OC)c3)c2n1,inactive,
CC/C=C/C/C=C/C/C=C/CCCCCCCC(=O)OCC,inactive,
O=C1CCCc2c1[nH]c1ccc(Br)cc21,inactive,
Cc1nn2c3cc(N4CCOCC4)ccc3nc2c2ccccc12,12.6 µM (active),
COCCn1c(=O)c(-c2cc(F)cc(F)c2)nc2cncnc21,inactive,
CCc1c(C)nc2ncnn2c1N1CCC(C(=O)NCc2ccc3c(c2)OCO3)CC1,inactive,
CCOc1cc(NC(=O)c2ccco2)c(OCC)cc1NC(=O)COc1ccccc1,inactive,
COC(=O)c1ccc(CN(c2ccccc2OC)S(=O)(=O)c2cccs2)o1,inactive,
Cc1nc(C)c(C(=O)Nc2cccc(C)c2C)o1,15.8 µM (active),
CCC[C@@H]1C[C@@]1(CCC)[C@@H](NC(=O)c1ccccc1)c1ccc(C(=O)OC)cc1,inactive,
CNc1ncnc2ccc(-c3cccc(NS(C)(=O)=O)c3)cc12,inactive,
CC(C)[C@H](CO)Nc1nc(Nc2cc(N)cc(Cl)c2)c2ncn(C(C)C)c2n1,31.6 µM (active),
CC(C)CO,inactive,
N/C(=N\c1nc2ccccc2o1)NC(=O)C(Cc1ccccc1)N1C(=O)c2ccccc2C1=O (centres undefined),12.6 µM (active),

Structure (SMILES),Potency,"activity change, negative = inhibition"
Cc1ccc2oc(=O)ccc2c1,inactive,
COCCn1c(=O)c(-c2cc(F)cc(F)c2)nc2cnc(N3CCNCC3)nc21,3.16 µM (active),
CO[C@@H]1/C=C\O[C@]2(C)Oc3c(C)c(O)c4c(O)c(c(CN(C)C)c(O)c4c3C2=O)NC(=O)/C(C)=C\C=C[C@@H](C)[C@@H](O)[C@H](C)[C@@H](O)[C@H](C)[C@H](OC(C)=O)[C@@H]1C,,3.4% [at 11.4 µM]
COc1ccccc1CNc1ncncc1-c1cccc(NS(C)(=O)=O)c1,inactive,
CCc1c(C)n([O-])c2c([n+]1=O)CCCCC2,inactive,
CCCCCCCCCCCC(=O)O,inactive,
O=C(O)CCCCC(=O)O,inactive,
Cc1ccc(Nc2cc(=O)n(C3CCCCC3)c(=O)[nH]2)cc1C,inactive,
CC(=O)N1[C@H](C)C=C[C@]1(Cc1ccccc1)C(=O)NCc1ccccn1,inactive,
COCC(C)NC(=O)c1ccc(Cl)c(Cl)c1 (centres undefined),inactive,
COCCn1c(=O)c(CCc2ccccc2)nc2cnc(N3CCNCC3)nc21,inactive,
CCNc1ncc2ncc(=O)n(CCc3ccccc3)c2n1,inactive,
Cc1ccc(C)n1C(Cc1ccccc1)C(=O)O (centres undefined),inactive,
C=CCOC(=O)c1ccccc1C(=O)OCC=C,inactive,
COc1ccc(COC(=O)c2n[nH]c3ccccc23)cc1F,inactive,
COc1ccc(CCNC(=O)CCCCn2c(=O)[nH]c3ccccc3c2=O)cc1OC,inactive,
O=C(OC1CCOC1=O)c1ccc(-c2nc3ccccc3s2)s1 (centres undefined),inactive,
CCOc1cc(C(=S)N2CCOCC2)ccc1O,inactive,
O=NO,inactive,
